CYP2C9 activ – increases human cytochrome P450 2C9 activity | recombinant CYP2C9, luciferin-H conversion, luminescence; stronger effect = higher value; factor 1 = untreated enzyme, 0 = blocked | activation factor at 5 µM | 96,000 tested, 1.4% active | AID 1024;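 active = activation factor of 2 or more for CYP2C9 at a 5 µM dose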;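 note: 0 = sulfaphenazole-blocked wells and 1 = vehicle-only wells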
Target sequence (P11712 whole entry, looked up): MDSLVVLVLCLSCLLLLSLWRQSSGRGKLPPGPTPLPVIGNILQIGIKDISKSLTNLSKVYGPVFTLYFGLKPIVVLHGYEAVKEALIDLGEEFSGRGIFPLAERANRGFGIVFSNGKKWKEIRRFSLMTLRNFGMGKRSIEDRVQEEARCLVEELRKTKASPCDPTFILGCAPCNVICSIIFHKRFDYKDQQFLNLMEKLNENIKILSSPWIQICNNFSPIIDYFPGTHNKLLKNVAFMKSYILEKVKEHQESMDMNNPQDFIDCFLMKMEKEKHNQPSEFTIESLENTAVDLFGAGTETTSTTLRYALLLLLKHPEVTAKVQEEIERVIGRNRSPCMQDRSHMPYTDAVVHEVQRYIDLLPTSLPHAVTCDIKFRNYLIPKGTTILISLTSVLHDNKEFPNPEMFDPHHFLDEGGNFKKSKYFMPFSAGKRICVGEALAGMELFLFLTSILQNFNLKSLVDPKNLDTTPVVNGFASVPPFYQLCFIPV
Cav32 inh – human Cav3.2 channel inhibition, primary screen. O95180. Cav3.2-expressing cells, Fluo-4 calcium fluorescence FDSS; stronger effect = lower value. B-score at 10 µM. 100,000 tested, 4% active. AID 449739;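 active = single-dose well whose peak fluorescence ratio is a statistical outlier from its plate by either plate-standardised score or position-corrected B-score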
CYP2C19 inh – blocks human cytochrome P450 2C19; P33261; CYP2C19 Supersomes, luciferin-H EGE luminescence, 30 min; inhibition, % at 5 µM; 96,000 tested, 21% active; AID 778;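 active = CYP2C19 inhibition above a set limit at 5 µM in the primary screen, cut at about 50% in these data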;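 note: plate controls were negative control wells for no effect and 2.5 mM tranylcypromine positive control for full effect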
CYP2C9 inhib – blocks human cytochrome P450 2C9; inhibition, % at 5 µM; 96,000 tested, 20% active; CYP2C9 Supersomes, luciferin-H conversion, luminescence; P11712;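 active = blocking of liver enzyme CYP2C9 beyond about 50% at 5 µM, limit read from the data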
CYP2C19 activ – cytochrome P450 2C19 (human) activation | P33261 | recombinant CYP2C19, luciferin-H EGE luminescence; stronger effect = higher value; 0 = fully inhibited enzyme, 1 = untreated enzyme | activation factor at 5 µM | 96,000 tested, under 10 active;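 active = activation factor of at least 2 at 5 µM in the primary screen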;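 note: 0 = wells with 2.5 mM tranylcypromine and 1 = vehicle-only wells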
* marks the source's active call; other numbers are inactive results; x = no result given. Rows were chosen to be rich in hits. Some 27% of all compounds tested hit in one or more screens of this group.

SMILES | CYP2C9 activ | Cav32 inh | CYP2C19 inh | CYP2C9 inhib | CYP2C19 activ
CC(=O)Nc1ccc(S(=O)(=O)N(Cc2ccco2)CC2CCCO2)cc1 (configuration not stated) | 0.6 | x | 72.6* | 41.8 | 0.3
CCN(C#N)c1nc(N(C)C)nc(N(C)C)n1 | 1.5 | -0.73 | -8.0 | -53.0 | 1.1
Cc1onc(-c2ccccc2Cl)c1C(=O)Nc1ccc(-n2nncc2-c2ccco2)cc1 | 0.1 | -4.67 | 99.4* | 92.8* | 0
O=C(c1ccccc1)N1CCN2C(=O)c3ccccc3C12c1ccc(Cl)cc1 (configuration not stated) | 0.7 | -8.39* | 62.6* | 31.1 | 0.4
CC1CCCCN1C(=O)Cn1c(=O)n(C2CCCCC2)c(=O)c2ccccc21 (configuration not stated) | 0.7 | 0.817 | 5.3 | 29.9 | 0.9
CCO[C@@H]1OC(C(=O)O)=C[C@H](c2ccc(Br)cc2)[C@H]1CCCO | x | 0.187 | x | x | x
O=C(c1nnc(-c2ccncc2)o1)c1ccccc1Cl | 0.6 | 0.0401 | 83.6* | 38.4 | 0.2
COc1ccc(-c2nc(CS(=O)CC(=O)NCc3cccnc3)c(C)o2)cc1 (configuration not stated) | 0.4 | 1.19 | 48.4 | 62.2* | 0.5
CCN1C(=O)N[C@@H](c2cccc(F)c2)C(C(=O)OC)=C1C | x | 0.198 | x | x | x
CCCNC(=O)c1ccccc1C(=O)NCCC | 0.9 | -0.0544 | -5.2 | 6.8 | 1.1
Cc1nn2c(N3CCOCC3)c3c(nc2c1-c1ccccc1)CCCC3 | 0.2 | 2.75 | -8.0 | 76.6* | 1.1
COc1ccc(OC(C)C(=O)Nc2cccc(OC)c2)cc1 (configuration not stated) | 0.3 | -0.923 | 87.0* | 74.9* | 0.1
CC1=CC(C)(C)Nc2ccc(OC(=O)C(C)N3C(=O)c4ccccc4C3=O)cc21 (configuration not stated) | 0.1 | -0.0711 | 35.6 | 87.4* | 0.6
Cc1ccc2nc(-c3ccccc3)cn2c1 | 0.5 | -0.748 | 80.6* | 47.9 | 0.2
O=C(NCc1ccccc1C(F)(F)F)C12CN(Cc3ccccc3)CC1C(c1ccc([N+](=O)[O-])cc1)=NO2 (configuration not stated) | 0.6 | -0.341 | 43.6 | 36.7 | 0.6
O=c1oc2cc(Oc3ccc(C(F)(F)F)cc3[N+](=O)[O-])ccc2c2c1CCCC2 | x | -3.05 | x | x | x
Cc1cc(Nc2ccccc2F)n2ncnc2n1 | 1 | -0.445 | -3.1 | 3.8 | 1
O=C(C1=C[C@H](C2CCCCC2)C[C@H](OCCCCO)O1)N1CCN(Cc2ccccc2)CC1 | x | -0.00151 | x | x | x
Cc1cc2ccccn2c1C(=O)c1ccc(Cl)cc1 | 1 | -1.58 | 16.2 | 2.7 | 0.8
O=C(CN1C(=O)COc2ccccc21)c1cccc(Cl)c1 | 0.1 | -2.39 | 99.3* | 92.8* | 0
Cc1nc2nc3c(cn2n1)C(=O)CC(C)(C)C3 | 1.4 | 0.598 | 7.5 | -36.4 | 0.9
Cc1ccc(CC23CN4CCN(CC(C4)C2O)C3)c(C)c1 (configuration not stated) | 1 | 1.22 | 7.6 | -3.6 | 0.9
Cn1c(SCC(=O)N/N=C/C=C\c2ccco2)nc2ccccc21 | 1.4 | 0.982 | 15.5 | -36.7 | 0.8
C=CCNc1nc(Nc2ccc(-c3nc4ccccc4o3)cc2)nc(N2CCOCC2)n1 | 0.6 | -0.069 | 49.1 | 41.7 | 0.5
O=C1C2C3CC(C(Br)C3Br)C2C(=O)N1c1ccccn1 (configuration not stated) | 0.9 | 0.999 | 62.3* | 8.9 | 0.4
SMILES | CYP2C9 activ | Cav32 inh | CYP2C19 inh | CYP2C9 inhib | CYP2C19 activ
CC(C)CCNC(=O)c1ccc2c(c1)N(Cc1ccccc1)C(=O)CS2=O (configuration not stated) | 0.5 | -1.07 | 13.0 | 50.3* | 0.9
CCOC(=O)c1c(NS(=O)(=O)Cc2ccccc2)sc2c1CCCC2 | 0 | -4.21* | 98.8* | 95.1* | 0
CCOC(=O)c1c(C)oc2c1c(C(c1ccncc1)N1CCOCC1)c(O)c1ccccc12 (configuration not stated) | 0 | 0.928 | 97.7* | 97.4* | 0
O=C(CSc1c[nH]c2ccccc12)NCC1CCCO1 (configuration not stated) | 1.2 | 0.32 | 53.5* | -16.7 | 0.5
CCn1c(SCC(=O)Nc2ccc(C(=O)OC)cc2)nc2cccnc21 | x | -0.27 | x | x | x
CCc1nnc(NC(=O)c2cccc(S(=O)(=O)N3CCc4ccccc43)c2)s1 | 0.9 | -0.214 | 6.1 | 12.9 | 0.9
COc1ccc(Cl)cc1NC(=S)NCCc1c[nH]c2ccccc12 | 2.3* | -2.88 | 92.2* | -130.2 | 0.1
O=C(NC1CCCCC1)C(c1cccs1)N(Cc1cccs1)C(=O)c1cccs1 (configuration not stated) | x | -5.26* | x | x | x
Cc1ccc(S(=O)(=O)N(C)Cc2cc3ccccc3[nH]c2=O)cc1 | 1 | -0.0207 | 21.7 | -3.7 | 0.8
COC(=O)C(NC(=O)c1ccc(Cl)cc1)(Nc1nc(C)cs1)C(F)(F)F (configuration not stated) | 0.8 | -2.98 | 73.6* | 16.8 | 0.3
Cc1cc(C)nc(-n2nc(C)c3c(=O)[nH]c(C(F)(F)F)nc32)n1 | 1 | 0.261 | 9.4 | 4.4 | 0.9
CCN(CC)S(=O)(=O)c1ccc(NC(=O)Cn2c(=O)sc3ccccc32)cc1 | 0.3 | -6.05* | -6.7 | 70.4* | 1.1
O=C1C=C(c2ccc(F)nc2)CCC1 | x | -0.0333 | x | x | x
COc1ccc(-c2nnn(CC(=O)N(CC(=O)NCCC(C)C)Cc3cccs3)n2)cc1OC | 0.5 | -2.55 | 42.6 | 49.2 | 0.6
CCCCN(C(=O)NC(=O)Nc1ccccc1OCC)S(C)(=O)=O | 0.2 | -1.1 | 53.9* | 78.6* | 0.5
COc1ccccc1C(=O)NC(C)C(c1cccs1)N1CCOCC1 (configuration not stated) | 0.8 | 1.68 | 50.7* | 24.4 | 0.5
CCc1ccc(N(C(C)=O)C2C=CS(=O)(=O)C2)cc1 (configuration not stated) | 0.9 | -0.0136 | 26.6 | 12.0 | 0.7
CC[N+](CC)(CC)CC(=O)Nc1c(C)cccc1C | x | 0.145 | x | x | x
CC(=Nc1ccccc1)C1=C(O)CSC1=O | 0.7 | -1.48 | 35.4 | 28.9 | 0.6
Cc1ccc2c(c1)c1c(n2CC(O)CN2C(=O)CNC2=O)C(=O)CCC1 (configuration not stated) | 0.9 | 0.0433 | 23.5 | 7.1 | 0.8
COc1ccccc1-c1cc(N)n[nH]1 | 1 | 0.171 | -7.4 | -3.1 | 1.1
Cc1cc(C)n(C(=O)c2ccc(S(=O)(=O)N3CCOCC3)cc2)n1 | 0.5 | 0.533 | -12.0 | 53.1* | 1.1
Cc1cccc(C)c1NC(=O)N1CCC(c2nc3ccccc3o2)CC1 | 0.9 | -3.17 | 6.3 | 14.4 | 0.9
CCC1(COC(=O)Nc2cccc(Cl)c2)COC1 | 0.9 | -0.764 | 48.4 | 8.4 | 0.5
Cc1cc(C)nc(SCC(=O)Nn2cnnc2)n1 | 0.8 | 1.68 | 1.8 | 16.5 | 1
COc1ccc(C(=O)Nc2cccc(C(=O)N3CCN(C)CC3)c2)cc1 | 0.8 | 0.0276 | 14.9 | 15.6 | 0.9
O=C(NCCN1Cc2ccccc2C1=O)c1cccs1 | 0.8 | 0.484 | 77.0* | 22.4 | 0.2
Cc1[nH]n(-c2ccccc2)c(=O)c1/C=N/c1ccccn1 | 0.9 | x | 8.5 | 7.6 | 0.9
